Test results taken from ChEMBL document CHEMBL5724796, “Tm Shift (DSF) assay results for EUbOPEN Chemogenomics Library” (2024).
Non-standard residues stand in square brackets, D forms with d. Residues, ends and D or L forms follow the SMILES beside them. *: point of attachment. Nle = CCCC[C@H](N)C(=O)O; Cbz = O=C(OCc1ccccc1)*; CH2F = FC*

What follows are compounds tested against Tyrosine-protein kinase ABL1 (Homo sapiens) (UniProt P00519). Details: Compound concentration 20.0 uM.
Sequence of Tyrosine-protein kinase ABL1 (Homo sapiens) (P00519 whole entry): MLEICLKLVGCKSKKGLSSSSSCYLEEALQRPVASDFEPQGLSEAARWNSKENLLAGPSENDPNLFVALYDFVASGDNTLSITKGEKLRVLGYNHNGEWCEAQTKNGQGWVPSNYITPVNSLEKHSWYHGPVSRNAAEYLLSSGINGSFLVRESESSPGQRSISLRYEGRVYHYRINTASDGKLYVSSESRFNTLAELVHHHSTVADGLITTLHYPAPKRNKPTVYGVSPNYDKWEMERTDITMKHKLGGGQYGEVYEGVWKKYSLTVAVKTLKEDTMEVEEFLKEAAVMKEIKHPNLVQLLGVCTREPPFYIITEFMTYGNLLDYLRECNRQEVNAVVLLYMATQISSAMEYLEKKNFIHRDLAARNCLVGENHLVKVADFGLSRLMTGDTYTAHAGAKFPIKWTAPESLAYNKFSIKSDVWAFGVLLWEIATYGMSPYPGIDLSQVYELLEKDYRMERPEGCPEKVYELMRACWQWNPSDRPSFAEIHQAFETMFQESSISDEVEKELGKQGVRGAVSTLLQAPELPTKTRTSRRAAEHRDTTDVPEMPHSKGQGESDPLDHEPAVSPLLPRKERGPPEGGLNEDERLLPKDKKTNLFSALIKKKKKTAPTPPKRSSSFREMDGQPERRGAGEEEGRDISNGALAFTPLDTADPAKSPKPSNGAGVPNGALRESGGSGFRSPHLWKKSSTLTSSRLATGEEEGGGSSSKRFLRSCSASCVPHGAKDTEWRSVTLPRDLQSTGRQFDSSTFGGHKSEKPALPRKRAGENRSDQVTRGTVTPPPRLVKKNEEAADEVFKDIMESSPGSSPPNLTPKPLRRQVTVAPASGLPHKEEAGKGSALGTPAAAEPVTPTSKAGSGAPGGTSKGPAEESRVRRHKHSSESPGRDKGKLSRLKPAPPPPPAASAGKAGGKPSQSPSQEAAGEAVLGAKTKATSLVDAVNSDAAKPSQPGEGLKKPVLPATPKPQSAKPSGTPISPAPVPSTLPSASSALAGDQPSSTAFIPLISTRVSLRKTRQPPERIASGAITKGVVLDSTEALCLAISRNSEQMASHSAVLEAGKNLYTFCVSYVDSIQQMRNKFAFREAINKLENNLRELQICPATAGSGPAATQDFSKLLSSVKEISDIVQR

Row | SMILES | ΔTm [°C]
1 | Cc1noc(C)c1-c1cc(Cl)c(Nc2ccccc2C(=O)O)c(Cl)c1 | 0.49
2 | Cc1ncccc1-c1cnc(NCc2c(F)ccc3c2CCO3)n2cnnc12 | 0.04
3 | Fc1ccc(CNc2ncnc3ccc(F)cc23)cc1 | 1.11
4 | CCCC[C@@H](C=O)NC(=O)[C@H](CC(C)C)NC(=O)[C@H](CC(C)C)NC(C)=O (Ac-Leu-Leu-[Nle]-aldehyde) | 0.18
5 | Nc1ncnc2nc(-c3ccc(N4CCOCC4)nc3)cc(-c3cccc(Br)c3)c12 | 4.32
6 | COC(=O)CC[C@H](NC(=O)[C@H](Cc1c[nH]c2ccccc12)NC(=O)OCc1ccccc1)C(=O)N[C@@H](Cc1cnc[nH]1)C(=O)N[C@@H](CC(=O)OC)C(=O)CF (Cbz-WE(OMe)HD(OMe)-CH2F) | 0.62
7 | Cc1ccc(F)c2cc(C(=O)N[C@@H]3CCC[C@H](N4CC[C@H](N(C)S(C)(=O)=O)C4)C3)[nH]c12 | 0.55
8 | NC(=O)c1cnc(N[C@@H]2CCCC[C@@H]2N)nc1Nc1cccc(-n2nccn2)c1 | 3.49
9 | CN(CCCCCCNc1ccnc2cc(Cl)ccc12)CCCCCCNc1ccnc2cc(Cl)ccc12 | -1.1
10 | CCCOc1ccc(NC(=O)CN2CCN(C)CC2)cc1-c1nc(CC)c(CC)c(=O)[nH]1 | 0.61
11 | COc1cc(C(C)C)c2c(c1)S(=O)(=O)N(COc1cc(=O)n3cccc(OCCN4CCCCC4)c3n1)C2=O | 0.26
12 | O=C(CCl)Nc1ccc(S(=O)(=O)c2ccc(NC(=O)CCl)cc2)cc1 | 1.36
13 | CCn1c(=O)c(C)cn(Cc2nnc(-c3ccc(F)c(O)c3F)s2)c1=O | 0.41
14 | Cc1ncsc1-c1ccc([C@H](C)NC(=O)[C@@H]2C[C@@H](O)CN2C(=O)[C@@H](NC(=O)COCCCOCCNC(=O)C[C@@H]2N=C(c3ccc(Cl)cc3)c3c(sc(C)c3C)-n3c(C)nnc32)C(C)(C)C)cc1 | -0.44
15 | COc1cc2c(cc1OC)[C@H]1C[C@@H](OC(=O)[C@@H](N)C(C)C)[C@H](CC(C)C)CN1CC2 | 0.26
16 | CC(=O)OCCN1C(=O)c2c(C)nc3ccc(S(=O)(=O)N4CCOCC4)cc3c2C1=O | -0.43
17 | COc1cc(-c2cn(C)c(=O)c3cnccc23)cc(OC)c1CN(C)C | 0.4
18 | COc1cc(Nc2ncc(F)c(Nc3ccc4c(n3)N(COP(=O)(O)O)C(=O)C(C)(C)O4)n2)cc(OC)c1OC | 2.78
19 | O=C(NO)C(c1ccc(-c2ncc(C(F)(F)F)cn2)cc1)c1ccccc1F (stereo not given) | 0.91
20 | Cc1ccsc1C(=CCCN1CCC[C@@H](C(=O)O)C1)c1sccc1C | 0.26

Row | SMILES | ΔTm [°C]
21 | NC(=O)c1cccc(NC(=O)CCC(=O)NCCc2cn(CCNS(=O)(=O)c3cccc(C(=O)O)c3)nn2)c1 | 0.47
22 | CC(C)c1ccc(C(=O)N=C(N)N)cc1S(C)(=O)=O | 0.77
23 | CCc1oc2ccccc2c1C(=O)c1cc(Br)c(O)c(Br)c1 | 0.11
24 | Cc1sc(C(=O)c2cncnc2N[C@@H]2C[C@H](COS(N)(=O)=O)[C@@H](O)C2)cc1[C@@H]1NCCc2ccc(Cl)cc21 | 0.03
25 | Nc1c[nH]c(=O)c2cc(-c3ccccc3)sc12 | 0.27
26 | O=C(O)CCNc1cc(N2CCc3ccccc3CC2)nc(-c2cccnc2)n1 | 0.76
27 | CC1(C)CC[C@]2(C(=O)O)CC[C@]3(C)C(=CC[C@@H]4[C@@]5(C)C=C(O)C(=O)C(C)(C)[C@@H]5CC[C@]43C)[C@@H]2C1 | 0.5
28 | Cn1ncc2c(-c3c(-c4ccc(F)cn4)nn4c3COC(C)(C)C4)ccnc21 | 0.22
29 | Cc1[nH]c2c(N3CCCCC3)c(-c3ccccc3)nn2c(=O)c1-c1ccc(O)cc1 | -0.07
30 | O=C1c2ccccc2C(=O)c2oc(-c3cccnc3)nc21 | 0.81
31 | Cn1c(NCCN(CCO)CCCc2ccc([N+](=O)[O-])cc2)cc(=O)n(C)c1=O | -0.01
32 | CC(C)[C@H](NC(=O)OCc1ccccc1)C(=O)NC(CC(=O)O)C(=O)CF (stereo not given in full) | -0.18
33 | CN(C)CCCNC(=O)c1ccc(-c2cc(O)c3ncccc3c2)cc1 | 1.29
34 | O=C(c1cc(Cc2n[nH]c(=O)c3ccccc23)ccc1F)N1CC(CNC2CC2)C1 | 0.54
35 | C[C@@H]1O[C@@H](CC(=O)O)CC2=C1C(=O)c1c(O)cccc1C2=O | 0.53
36 | Cc1ncsc1-c1ccc([C@H](C)NC(=O)[C@@H]2C[C@@H](O)CN2C(=O)[C@@H](NC(=O)CNC(=O)c2ccc(F)c(-c3ccc(N4C[C@@H](C)N(C)[C@@H](C)C4)c(NC(=O)c4c[nH]c(=O)cc4C(F)(F)F)c3)c2)C(C)(C)C)cc1 | -0.64
37 | C[C@@H]1OC(=O)NN=C1c1ccc(-c2ccc(F)cc2)c(C(F)(F)F)c1 | -1.46
38 | N#C[C@@H]1CCCN1C(=O)CNC(=O)c1ccnc2ccc(OCCCN3CCN(C(=O)CN4CCN(CC(=O)O)CCN(CC(=O)O)CCN(CC(=O)O)CC4)CC3)cc12 | 0.75
39 | O=C1C(=O)N(Cc2ccccc2)c2ccc(S(=O)(=O)N3CCC[C@H]3COc3ccc(C(F)(F)F)cc3)cc21 | -0.46
40 | CCCCN(Cc1ccc(C(=O)NO)cc1)C(=O)Nc1ccccc1 | 0.74
